Assay results as given in PubChem BioAssay (NCI).
Where “and” joins values, the source holds several entries; their conditions need not be identical. Equal values may be shown once. This is part of a sample that, as a whole, favours compounds with a hit. Of some 83,000 tested, about 20% had one in any assay.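 Treatment: one concentration, 48 hours, 96-well format. Scoring: percent growth, with anything below 10 considered active.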 Calls of active or inactive are those of the source.

Experiments:
Assay in all cases: NCI-60 one-dose screen, 48 h (100 = growth as untreated, 0 = no growth, -100 = all killed)
[1] = tested on: HS 578T breast
[2] = tested on: NCI/ADR-RES ovarian
[3] = tested on: EKVX NSCLC
[4] = tested on: SN12C renal
[5] = tested on: UO-31 renal
[6] = tested on: TK-10 renal
[7] = tested on: ACHN renal
[8] = tested on: CAKI-1 renal
[9] = tested on: A498 renal; conditions: 10 µM unless noted
[10] = tested on: CCRF-CEM leukemia
[11] = tested on: MOLT-4 leukemia
[12] = tested on: SR leukemia
[13] = tested on: RPMI-8226 leukemia; conditions: 10 µM unless noted
[14] = tested on: OVCAR-8 ovarian
[15] = tested on: OVCAR-5 ovarian
[16] = tested on: OVCAR-4 ovarian
[17] = tested on: SK-OV-3 ovarian; conditions: 10 µM unless noted
[18] = tested on: IGROV1 ovarian; conditions: 10 µM unless noted
[19] = tested on: OVCAR-3 ovarian
[20] = tested on: SK-MEL-2 melanoma; conditions: 10 µM unless noted

Measured: growth

CC1(C)OB(c2ccc(Cn3cc(F)c(=O)[nH]c3=O)cc2)OC1(C)C
inactive: [1]; 50 µM 37% | [2]; 10 µM 102% | [2]; 50 µM 94.1%

Nc1ccc2[nH]c(-c3ccccc3)cc(=O)c2c1
inactive: [3]; 10 µM unless noted 96.1% | [4]; 10 µM unless noted 98.2% | [5]; 10 µM unless noted 89.9% | [6]; 10 µM unless noted 123% | [7]; 10 µM unless noted 102% | [8]; 10 µM unless noted 72.2% | [9] 84.2% | [10]; 10 µM unless noted 67.9% | [11]; 10 µM unless noted 63.8% | [13] 86.1% | [14]; 10 µM unless noted 97.4% | [15]; 10 µM unless noted 94.8% | [16]; 10 µM unless noted 111% | [17] 98.1% | [18] 95.5% | [19]; 10 µM unless noted 64.3% | [1]; 10 µM unless noted 107% | [2]; 10 µM unless noted 70.5%
active: [12]; 10 µM unless noted 4.32%

COC(=O)[C@H]1CCCN1C(=O)C1CCCN1C(=O)[C@@H](Cc1ccccc1)NC(=S)Nc1cc(C(F)(F)F)cc(C(F)(F)F)c1 (stereo not given in full)
inactive: [20] 109% and 103% | [4]; 10 µM unless noted 96.1% and 84% | [7]; 10 µM unless noted 98.4% and 85.6% | [8]; 10 µM unless noted 89.2% | [9] 96.6% and 81.4% | [10]; 10 µM unless noted 106% and 72.2% | [11]; 10 µM unless noted 91.3% and 42.9% | [12]; 10 µM unless noted 95.2% and 67.5% | [13] 109% and 66.2% | [14]; 10 µM unless noted 100% and 87% | [15]; 10 µM unless noted 98.9% and 90.4% | [16]; 10 µM unless noted 104% and 80.7% | [17] 128% and 109% | [18] 123% and 69.8% | [19]; 10 µM unless noted 111% and 77.1% | [2]; 10 µM unless noted 109% and 93.9%

Nc1ccccc1SC1CC(=O)N(c2cccc3ccccc23)C1=O (stereo not given)
inactive: [20] 92.6% | [4]; 10 µM unless noted 98.3% | [5]; 10 µM unless noted 68.6% | [6]; 10 µM unless noted 113% | [7]; 10 µM unless noted 97.5% | [8]; 10 µM unless noted 79.7% | [9] 88.8% | [11]; 10 µM unless noted 83.5% | [12]; 10 µM unless noted 88% | [13] 86.3% | [14]; 10 µM unless noted 92.2% | [16]; 10 µM unless noted 93.6% | [17] 88.6% | [19]; 10 µM unless noted 101% | [2]; 10 µM unless noted 96.1%

COc1ccc(Cl)cc1C(=O)NCCc1ccc(S(=O)(=O)NC(=O)NC2CCCCC2)cc1
inactive: [3]; 10 µM 95.5% and 99.6% | [3]; 100 µM 58.6% | [4]; 10 µM 91.4% and 93.8% | [4]; 100 µM 71.4% | [5]; 10 µM 96.2% and 79.1% | [5]; 100 µM 40.6% | [6]; 10 µM 115% and 99.1% | [6]; 100 µM 92.1% | [7]; 10 µM 96.9% and 101% | [7]; 100 µM 54.8% | [8]; 10 µM 94.5% and 94.3% | [8]; 100 µM 56.7% | [9] 73.2% | [10]; 10 µM 86.3% and 95.1% | [10]; 100 µM 64.1% | [11]; 10 µM 113% and 98.6% | [11]; 100 µM 60.6% | [12]; 10 µM 105% and 90% | [12]; 100 µM 61.3% | [13] 104% and 99.5% | [14]; 10 µM 99.8% and 100% | [14]; 100 µM 67.3% | [15]; 10 µM 111% and 112% | [15]; 100 µM 101% | [16]; 10 µM 117% and 103% | [16]; 100 µM 58.7% | [17] 103% and 96.1% | [19]; 10 µM 112% and 121% | [19]; 100 µM 66.1% | [1]; 10 µM 94.7% and 110% | [1]; 100 µM 54.8% | [2]; 10 µM 103% and 107% | [2]; 100 µM 76.6%

Cc1c(Cl)cccc1NCN1C(=O)c2ccccc2C1=O
inactive: [20] 103% | [4]; 10 µM unless noted 112% | [6]; 10 µM unless noted 114% | [7]; 10 µM unless noted 105% | [8]; 10 µM unless noted 94.4% | [9] 101% | [10]; 10 µM unless noted 105% | [11]; 10 µM unless noted 116% | [13] 105% | [14]; 10 µM unless noted 99.8% | [15]; 10 µM unless noted 107% | [16]; 10 µM unless noted 108% | [17] 106% | [19]; 10 µM unless noted 114% | [1]; 10 µM unless noted 118% | [2]; 10 µM unless noted 110%

CC(=O)c1ccccc1O
inactive: [20] 107% and 98.5% and 111% | [3]; 10 µM unless noted 99.7% and 108% and 104% | [4]; 10 µM unless noted 98.1% and 104% and 98.7% | [6]; 10 µM unless noted 104% and 95.9% and 95.7% | [7]; 10 µM unless noted 105% and 101% and 104% | [8]; 10 µM unless noted 92.5% and 99.4% and 87.3% | [10]; 10 µM unless noted 107% and 104% and 101% | [11]; 10 µM unless noted 88.1% and 91.6% and 104% | [12]; 10 µM unless noted 79% | [13] 106% and 103% | [14]; 10 µM unless noted 112% and 101% and 105% | [15]; 10 µM unless noted 102% and 98.4% and 116% | [16]; 10 µM unless noted 110% and 107% and 111% | [17] 114% and 102% and 101% | [18] 102% and 105% and 101% | [19]; 10 µM unless noted 114% and 109% and 106% | [1]; 10 µM unless noted 95.7% and 109% and 98.9% | [2]; 10 µM unless noted 100% and 98.6% and 103%

Nc1ccc2ccc(N)cc2c1
inactive: [4]; 10 µM unless noted 88.5% | [5]; 10 µM unless noted 59.4% | [6]; 10 µM unless noted 117% | [7]; 10 µM unless noted 84.8% | [8]; 10 µM unless noted 75.7% | [9] 100% | [11]; 10 µM unless noted 76.8% | [12]; 10 µM unless noted 36.8% | [13] 84.6% | [14]; 10 µM unless noted 82% | [15]; 10 µM unless noted 124% | [16]; 10 µM unless noted 40% | [17] 91.6% | [18] 73.6% | [19]; 10 µM unless noted 25.5% | [1]; 10 µM unless noted 104% | [2]; 10 µM unless noted 73.5%

CC(O)(CC(=O)CC(=O)c1ccccc1)c1ccccc1 (stereo not given)
inactive: [3]; 10 µM unless noted 103% | [4]; 10 µM unless noted 99.3% and 85.3% | [5]; 10 µM unless noted 96.8% and 94.2% | [6]; 10 µM unless noted 98.5% and 111% | [7]; 10 µM unless noted 94.9% and 106% | [8]; 10 µM unless noted 110% | [9] 79.9% | [10]; 10 µM unless noted 95.4% and 83% | [11]; 10 µM unless noted 87.3% and 113% | [12]; 10 µM unless noted 110% and 103% | [13] 106% and 88.9% | [14]; 10 µM unless noted 106% and 102% | [16]; 10 µM unless noted 69.9% and 118% | [17] 115% and 114% | [18] 91.9% and 103% | [19]; 10 µM unless noted 97.6% and 99% | [1]; 10 µM unless noted 102% | [2]; 10 µM unless noted 83.1% and 72.9%
